According to PubChem BioAssay AID2685 (National Center for Advancing Translational Sciences (NCATS), 2010):
The campaign covered roughly 320,000 compounds. About 2,100 (0.66%) were called active. Not shown: some 53% with an inconclusive outcome. Calls follow the shape of the dose curve; as a rule, active = well fitted inhibition curve with a large enough effect in the signal ratio, with a control signal flat (not every such curve was filed as active); inconclusive = small, poorly fitted or top-dose-only effect, or effect the other way, or a change in a side signal; inactive = flat fitted curve, though single readings scatter; the % refers to the signal ratio. Shown is part of a subset that was picked to be rich in actives.

Experiment: qHTS Assay for Lipid Storage Modulators in Drosophila S3 Cells;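 as to cell number change: cells counted by Cell Tracker Red CMTPX staining in the red channel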; as to lipid storage change, negative = inhibition: % is scaled to controls: 0 for no effect and ±100 for the full control effect
Settings: BODIPY lipid droplet fluorescence, 18-24 h, cells fed with added oleic acid; cell number change: measured here: cell count max response; series mostly up to 46.1 µM
Outline: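 Drosophila S3 cells loaded with oleic acid (400 uM, as added) and compounds at several concentrations; lipid droplets imaged by 488-nm laser-scanning cytometry, 500–530 nm intensity and object ratio to cell channel. Percent activity normalized to 20 uM Triacsin C.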
Potency is read from the fitted curve at half-maximal effect.

Structure (SMILES)	Potency	cell number change [%]	lipid storage change, negative = inhibition
CCOC(=O)Cn1nc(C)c([N+](=O)[O-])c1C	inactive	2.33	
CCc1cccc(NC(=O)C2CCCN(S(=O)(=O)c3ccc4[nH]c(=O)ccc4c3)C2)c1 (stereo not given)	inactive	16	
CC(C)(Cc1nc2ccccc2[nH]1)C(=O)O	23.1 µM (active)	-19.5	
Cc1c(NC(=O)c2ccc(N(C)S(=O)(=O)c3ccccc3)cc2)c(=O)n(-c2ccccc2)n1C	inactive	0.409	
COC(=O)[C@H](CC(C)C)NC(=O)CCc1nnc(COc2ccccc2)o1	18.4 µM (active)	-24.9	
O=C(NCCCN1CCOCC1)c1ccc2c(c1)N(Cc1ccccc1)C(=O)c1ccccc1S2=O (stereo not given)	inactive	-4.72	
O=C(CCl)N1c2ccccc2SCC1c1ccccc1 (stereo not given)	1.03 µM (active)	-4.27	
CCOC(=O)N1CCN(C2=C(NS(=O)(=O)c3ccc(C)cc3)C(=O)c3ccccc3C2=O)CC1	inactive	-13.9	
COc1ccccc1/C=C/C(=O)NCc1cccnc1	inactive	-13.8	
Cc1cccc(-c2nc3sc(C)cc3c(=O)o2)c1	inactive	1.66	
O=S(=O)(N/N=C/c1cn(Cc2ccccc2)c2ccccc12)c1ccccc1	inactive	-19.2	
CCN(CC(=O)Nc1c(F)cccc1F)C(=O)c1ccc(S(=O)(=O)N2CCCC2)cc1	inactive	23.3	
O=C(Nc1ccc(F)cc1)N1CCN(c2nc3ccccc3s2)CC1	4.11 µM (active)		
O=C(Nc1ccccc1C(=O)NCCCN1CCOCC1)c1ccccc1	inactive	15.2	
CCCCn1c(SCC(=O)NCc2ccco2)nc2c1c(=O)n(C)c(=O)n2C	inactive	-2.87	
CCCN(C(=O)COC(=O)CCOc1ccccc1)c1c(N)n(Cc2ccccc2)c(=O)[nH]c1=O	14.6 µM (active)	-10.8	
O=C(CC(Sc1ccc(Br)cc1)C(=O)O)c1ccc(F)cc1 (stereo not given)	inactive	-1.05	
N/C(=N\OC(=O)c1ccc([N+](=O)[O-])cc1)c1ccc(Br)cc1	inactive	19	
O=C(Nc1ccc(C(=O)N2CCOCC2)cc1)c1cnn2c(C(F)F)cc(-c3ccccc3)nc12	inactive	19.9	
CCOC(=O)[C@@H]1[C@H]2COc3ccccc3[C@@H]2N2C(=O)N(c3ccc(F)cc3)C(=O)[C@@]12C	inactive	-1.5	

Structure (SMILES)	Potency	cell number change [%]	lipid storage change, negative = inhibition
Cn1c(SCC(=O)Nc2nccs2)nnc1-c1ccco1	inactive	19.7	
CC(=O)c1ccc(N(CC(=O)NC2CCCCC2)C(=O)c2csnn2)cc1	inactive	-0.427	
CC1=C(C(=O)OC(C)C)C(c2ccccc2)NC(=O)N1C (stereo not given)	inactive		
Cc1cc(C)c(OCC(=O)Nc2nc(-c3ccccn3)cs2)c(C)c1	inactive	1.77	
CC(Sc1cccc(C(F)(F)F)c1)C(=O)NC(N)=O (stereo not given)	inactive	10.6	
COc1ccc(C(=O)NNC(=O)c2cc3cc(OC)ccc3oc2=O)cc1	inactive	12.8	
CCOC(=O)c1sc(N(Cc2ccccc2)C(=O)COC(=O)c2cnccn2)nc1C	inactive		
COc1cccc(Oc2cc(Cl)nc(N)n2)c1	inactive	-10.3	
CCOC(=O)C1CCN(C(=O)c2ccc(N(C)S(=O)(=O)c3ccc(OC)cc3)cc2)CC1	inactive	-4.35	
O=C(CN(C(=O)c1ccc(Cl)cc1)N1C(=O)C2C3C=CC(C3)C2C1=O)c1cccs1 (stereo not given)		-8.51	5.92% [at 9.22 µM] (inactive)
O=C(O)CCC(=O)Nc1ccc(N=Nc2ccccc2)cc1	inactive	-12.6	
CC(C)CCNC(=O)CN(Cc1ccccc1)C(=O)CCC(=O)Nc1nccs1	inactive	2.61	
CCOC(=O)c1c2c3c(cccc3n(C)c1=O)C(=O)c1ccccc1-2	13 µM (active)	-24.8	
CCc1ccc(NC(=O)C2CCN(S(=O)(=O)c3c(C)noc3C)CC2)cc1	inactive		
O=C(Cn1c2ccccc2c2nc3n(c(=O)c21)CCS3)N1CCCC1	inactive	-22.8	
O=C(O)C1CCCN(S(=O)(=O)c2ccc(-c3ccc(=O)[nH]n3)s2)C1 (stereo not given)	inactive	-7.22	
CC1=C(C)CC(C(=O)NCCc2ccccc2)C(C(=O)O)C1 (stereo not given)	6.51 µM (active)		
CCOC(=O)C1=C(CN2CCN(C(=O)c3ccco3)CC2)NC(=O)NC1c1ccc(OC(C)C)cc1 (stereo not given)	18.4 µM (active)	-20.3	
Cc1cc(C)nc(SCC(=O)c2ccc([N+](=O)[O-])cc2)n1	inactive		
CCCCCn1c(=O)[nH]c2cc(C(=O)N3CCN(c4ccccc4F)CC3)ccc2c1=O	inactive	0.806	

Structure (SMILES)	Potency	cell number change [%]	lipid storage change, negative = inhibition
Cn1c(C(=O)NCC2CCCO2)cc2c(=O)[nH]c3ccccc3c21 (stereo not given)	inactive	4.34	
CCOc1ccc(NC(=S)N2CCC(c3nc4ccccc4[nH]3)CC2)cc1	inactive	0.472	
COC(CNC(=O)c1cc(S(=O)(=O)N2CCc3ccccc32)ccc1F)OC	inactive		
CC(C)Oc1ccc(CNC(=O)C2CCCN(S(=O)(=O)N3CCOCC3)C2)cc1 (stereo not given)	inactive	24.2	
CC1CCN(S(=O)(=O)c2ccc(NC(=O)c3ccco3)cc2)CC1	16.4 µM (active)	-3.17	
CC1CN2C(c3ccc(Cl)cc3)=CSC2=N1 (stereo not given)	inactive	15.5	
COc1cccc(C2NC(=O)NC(C)=C2C(=O)Nc2cc(OC)ccc2OC)c1 (stereo not given)	inactive	10.2	
CNS(=O)(=O)c1ccc(NC(=O)c2cncc(Br)c2)cc1	inactive		
CC(=O)NC(Cc1ccc(C)cc1)C(=O)NC1CCN(C(=O)NCc2ccccc2)CC1 (stereo not given)	inactive	13.3	
Cc1ccc(S(=O)(=O)Cc2ccc([N+](=O)[O-])cc2)cc1	inactive	-6.56	
Cc1cccc(C)c1OCC(O)CNC(C)(C)C (stereo not given)	inactive	8.88	
CCN(CC)CC(=O)Nc1ccc(-c2nc3cc(NC(=O)CN(CC)CC)ccc3o2)cc1	inactive	0.429	
COc1cccc(C(=O)Nc2nnc(S(=O)(=O)N3CCCC3)s2)c1	4.11 µM (active)	-14.5	
CCc1cc(=O)oc2c3c(cc(OCC(=O)NCc4ccncc4)c12)OC(C)(C)CC3	inactive	18.3	
Cc1ccc(S(=O)(=O)Oc2ccc(/C=C3/C(=N)N4C(=NC3=O)SN=C4S(C)(=O)=O)cc2)cc1	inactive	-5.51	
COc1ccc(C2CC(O)(c3ccccc3)Oc3cc(OC)cc(OC)c32)cc1 (stereo not given)	inactive	-14.8	
N#Cc1cccc(S(=O)(=O)Nc2c(NC3CCCCC3)c3ccccc3oc2=O)c1	inactive	-28.3	
COc1ccc(C2CC(c3ccccc3)=NN2C(=O)CSc2ncccn2)cc1 (stereo not given)	18.4 µM (active)	-10.6	
Cc1cc(C(c2nnnn2Cc2ccccc2)N2CCOCC2)c(C)n1-c1ccc2c(c1)OCO2 (stereo not given)	inactive	-6.63	
